Assay outcomes: PubChem BioAssay, several laboratories
Hits are enriched below; roughly 1.6% of the tested compounds scored in any of these assays.
VLA-4 inh: inhibition in a human VLA-4 binding assay; P13612; VLA-4 expressing cells, ligand binding flow cytometry; inhibition, % (about 7 µM as worked out from the volumes in the protocol); 330,000 tested, 0.2% active; AID 2557; in the data active = inhibition above about 50%
PKA-R1A act: PKA-R1A complex activation; AID 504707; P00514+P68181; activation, % at 11.4 µM; PKA-R1A dissociation, Cy5-IP20 fluorescence polarization; scaled: DMSO 0%, 113 µM cGMP 100%; 340,000 tested, 0.083% active;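 active = percent activation above the mean of all tested compounds plus 3 SD, cut at about 19% in these data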;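 note: higher means more PKAc released from R1A so a rise in polarization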
NRP1-CendR mod: NRP-1/CendR interaction modulation. O14786. FAM-RPARPAR peptide binding to NRP-1, fluorescence polarization. inhibition, % at 25 µM. 360,000 tested, 0.85% active. AID 602438;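 active = inhibition or corrected inhibition above about 18%, plus a signal ratio from 0.5 to 1.5, limit read from the data, passing the limit was not always enough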
ATG4B inh: blocks human ATG4B protease cleavage of LC3 substrate; AID 504462; ATG4B cleavage of LC3-PLA2, NBD-HPC fluorescence, 1 h; 340,000 tested, 0.51% active; Q9Y4P1; inhibition, % at 8.33 µM; in the data active = inhibition above about 40%
PKA-R2B activ: activators of human PKA-R2B complex; 340,000 tested, 0.079% active; P22694+P31323; activation, % at 11.4 µM; PKA-R2B holoenzyme dissociation, Cy5-IP20 fluorescence polarization; R2B truncated from residue 108, S112A mutant; 0% DMSO only, 100% 113 µM cGMP;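 active = activation above a cutoff set at the mean over all compounds plus 3 SD, cut at about 18% in these data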;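 note: higher means more holoenzyme dissociation and a rise in polarization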
Target sequence (P31323 whole entry, looked up, other chains not shown, the tested form may be a part): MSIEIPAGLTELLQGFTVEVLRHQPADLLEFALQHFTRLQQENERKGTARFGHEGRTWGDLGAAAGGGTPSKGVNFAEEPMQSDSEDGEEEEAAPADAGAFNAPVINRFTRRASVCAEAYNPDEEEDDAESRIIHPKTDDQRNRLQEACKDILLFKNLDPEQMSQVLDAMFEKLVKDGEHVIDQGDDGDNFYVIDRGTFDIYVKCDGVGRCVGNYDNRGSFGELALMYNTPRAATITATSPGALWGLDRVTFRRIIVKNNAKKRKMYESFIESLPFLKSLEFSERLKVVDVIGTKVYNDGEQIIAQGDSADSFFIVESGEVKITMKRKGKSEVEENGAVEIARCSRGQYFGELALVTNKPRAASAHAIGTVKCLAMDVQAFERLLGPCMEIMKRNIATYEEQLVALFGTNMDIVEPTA
R2B FP artifact: fluorescence polarization artifact in PKA-R2B activator counter-screen; 270 tested, 6% active; shares compounds with PKA-R2B activ; activation, % at 11.4 µM; FP artifact counterscreen; AID 504796; in the data active = activation above about 20%;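 note: Cy5 labelled IP20 peptide probe with compound but no PKA protein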
PKA-R2B confirm: PKA-R2B complex activation, confirmation; shares compounds with PKA-R2B activ; fluorescence polarization; AID 504797; 270 tested, 9% active; activation, % at 11.4 µM; in the data active = activation above about 19%
Target sequence (P31323 whole entry, looked up): as the sequence (P31323 whole entry, looked up, other chains not shown, the tested form may be a part) above
The depositor's hits bear a star; i = inactive; / = no result given; + = active, no number; ! = repeats disagree.

SMILES	VLA-4 inh	PKA-R1A act	NRP1-CendR mod	ATG4B inh	PKA-R2B activ	R2B FP artifact	PKA-R2B confirm
COc1ccc(S(=O)(=O)NCc2cccs2)cc1	-34.8	-1.5	-5.7	-5.6	-5.6	/	/
O=C(COC(=O)c1ccccc1Nc1ccccc1)NCc1ccccc1	1.8	-7.1	0.7	0.8	-6.7	/	/
Cc1ccccc1-c1nc(Cc2ccc(Cl)cc2)no1	2.8	-2.1	-1.7	2.2	19.3*	-1.9	-0.9
CC(C)(C)c1ccc(C(=O)Nc2ccccc2NC(=O)c2ccco2)cc1	6.8	-7.1	12.0	-1.9	-4.6	/	/
COc1ccc(C(C(=O)Nc2ccc(F)cc2)N2CCN(c3cccc(C(F)(F)F)n3)CC2)cc1 (stereo not drawn)	/	/	-2.4	/	/	/	/
CC(=O)NCCOC(=O)c1nn(Cc2ccccc2)c(=O)c2ccccc12	13.2	0.2	1.1	4.0	8.3	/	/
Cc1ccc(C(NC(=O)N2CCOCC2)C(Cl)Cl)cc1F (stereo not drawn)	3.4	-11.0	7.2	1.0	22.4*	4.9	5.0
COc1ccc(-c2noc(CN(C(=O)c3ccc4c(c3)OCO4)C(C)C)n2)cc1OC	5.8	8.9	-1.4	-5.0	18.7*	-0.7	-4.8
CCCc1cc(NC(=O)CCl)n(-c2ccccc2)n1	10.3	-0.2	-6.0	-1.7	19.7*	-0.2	-3.4
CCOC(=O)c1[nH]c(C)c(C(=O)NC2CCCCC2)c1C	9.7	-6.4	-1.3	-3.5	-4.5	/	/
Cc1ccc(N=Cc2c(O)[nH]c3ccccc23)c([N+](=O)[O-])c1	18.5	3.0	19.0	0.0	19.4*	2.9	0.7
Cc1ccccc1N1CCN(S(=O)(=O)C[C@]23CCC(CC2NC(=O)[C@@H](N)CCS(C)(=O)=O)C3(C)C)CC1 (stereo partly drawn)	2.4	10.1	-8.0	-8.8	18.7*	2.0	-2.4
Brc1ccc2cccnc2c1	35.0	5.7	-7.6	-0.3	23.0*	-0.6	0.3
O=C(O)c1sccc1SCc1ccc(Cl)cc1Cl	-0.2	9.5	0.9	18.5	22.9*	2.5	15.2
O=C(O)c1cc([N+](=O)[O-])ccc1NCc1ccccn1	30.9	8.0	9.8	-2.3	-5.8	/	/
CN1OC[C@@H]2CN(S(=O)(=O)c3cccc(C(F)(F)F)c3)[C@H](c3ccc(-c4cccnc4)cc3)C[C@@H]21	/	-4.5	0.6	/	-5.9	/	/
C=CCn1c(SCN2C(=O)c3ccccc3C2=O)nc2ccc(Cl)cc2c1=O	17.8	3.2	14.0	6.4	18.7*	0.0	2.8
COc1cc(OC)cc(C(=O)Nn2c(C)nc3ccccc3c2=O)c1	7.1	-1.3	-4.0	-0.6	-3.6	/	/
COc1cc(C(=O)NC2CCN(CC(=O)NC3CCCCC3C)CC2)cc(OC)c1OC (stereo not drawn)	3.1	-3.7	6.8	-9.2	18.4*	5.1	1.7
CSCC[C@H](NC(=O)Nc1ccc(OC(F)(F)F)cc1)C(=O)O	1.2	-9.0	-0.4	-9.2	-3.8	/	/
CC(C)CN1Cc2ccccc2Oc2cc(Br)ccc2S1(=O)=O	/	-0.8	3.2	-3.0	-5.4	/	/
CC(C)OC(=O)CSc1nnc(-c2ccc(C(C)(C)C)cc2)n1N	-11.7	-0.4	4.1	-6.2	19.1*	-1.4	3.3
CCn1c(SCc2c(Cl)cccc2Cl)nc2nc3c(cc2c1=O)CCCC3	5.7	3.0	4.5	0.1	-3.0	/	/
Cc1cc(C)cc(N(CC(=O)Nc2cccc(C)c2C)S(=O)(=O)c2c(C)[nH]c(=O)[nH]c2=O)c1	9.6	-10.9	10.1	-2.3	-10.1	/	/
CC(C)CSc1ccc(S(=O)(=O)NCC(=O)O)cc1[N+](=O)[O-]	/	-0.1	5.9	-5.0	19.0*	4.2	-0.4
SMILES	VLA-4 inh	PKA-R1A act	NRP1-CendR mod	ATG4B inh	PKA-R2B activ	R2B FP artifact	PKA-R2B confirm
CCN(CC)c1ccc(-n2c(C)c(C(C)=O)c(C(C)=O)c2C)cc1	30.1	-9.5	-0.9	-16.2	18.6*	0.2	1.9
Cc1ccc2nc(SCC(=O)O)nc(C)c2c1	-4.1	6.9	6.3	-3.0	20.2*	2.5	2.0
COc1cc(NCc2ccccc2)c2ncn(C(C)C)c2c1	-2.8	-3.7	5.3	-3.5	1.1	/	/
O=C1CC2(CCCC2)CC(=O)N1CCCCN1CCN(c2ncccn2)CC1	-11.3	11.7	-10.7	-10.4	23.3*	2.1	0.1
COC(=O)C(Cc1ccccc1)NC(=O)CNC(=O)c1ccc(Br)cc1 (stereo not drawn)	10.6	-9.7	6.3	-0.8	-2.4	/	/
CCOc1ccccc1NC(=O)C(OC(=O)c1ccc(CC)cc1)c1ccccc1 (stereo not drawn)	-7.0	1.2	-7.3	1.2	19.2*	0.6	1.0
Cc1cnc(NC(=O)CC2OC(=O)c3ccccc32)s1 (stereo not drawn)	/	-4.1	3.3	-9.4	19.4*	3.0	1.2
C[C@H](NC(=O)[C@@H]1CCCN1C(=O)[C@@H]1CCCN1C(=O)OC(C)(C)C)c1ccccc1	/	/	6.5	/	/	/	/
O=C1C2=C(SCCS2)C(=O)N1c1ccccc1	-5.1	-9.4	2.7	5.0	24.0*	-2.6	-1.8
CCCn1c(NC(=O)c2ccccc2)nc2ccccc21	-7.6	-8.1	4.1	20.3	-1.9	/	/
O=S(=O)(c1ccc2c(c1)OCCO2)N1CCC(c2nc3ccccc3[nH]2)CC1	3.5	-0.6	-1.6	-5.7	18.7*	3.6	2.5
NC(=O)COC(=O)c1c2c(nc3ccccc13)CCCC2	9.2	-1.1	6.8	-0.4	-5.7	/	/
CN1CCc2c(sc(NC(=O)C3CCCCC3)c2C(N)=O)C1	0.0	0.3	-6.6	-3.0	5.6	/	/
CCN1C/C(=C/c2cccc([N+](=O)[O-])c2)C(=O)/C(=C/c2cccc([N+](=O)[O-])c2)C1	39.2	-3.9	23.3	7.7	18.7*	1.8	2.3
Cc1cccc(CC(C)NC(=O)c2cc(COc3ccc(C)c(C)c3)on2)n1 (stereo not drawn)	13.0	5.0	-6.1	15.3	-6.5	/	/
NC(=O)Nc1ccc(Cl)cc1	-2.9	1.9	6.6	-2.5	22.6*	-2.3	0.6
COC(=O)c1ccc(N2CCN(S(=O)(=O)c3c(C)cc(C)cc3C)CC2)c([N+](=O)[O-])c1	5.3	-14.0	1.7	2.9	18.5*	-5.1	-4.7
CCN(CC)c1ccc(NC(=O)Cn2c(C(C)NC(=O)c3ccccc3)nc3ccccc32)cc1 (stereo not drawn)	-49.2	0.5	-7.7	-7.3	18.6*	-3.4	-3.0
O=C(OCc1ccc(F)cc1)c1cc(=O)c2ccccc2o1	2.3	5.8	1.5	1.8	20.6*	1.2	4.0
O=S(=O)(O)c1cccc2c(N=Nc3ccc(O)c4ncccc34)cccc12	2.8	-0.3	54.1	30.0	20.8*	-2.1	12.3
O=C(Nc1ccccc1OCc1ccccc1)c1ccccc1Br	0.9	-5.9	10.7	12.5	4.2	/	/
